# From PubChem
# Only some compounds are listed: those with a hit (about 7.4% of all), similar ones and a draw of the others.
# NIH3T3 tox: kills NIH 3T3 cells. AID 1345082. NIH 3T3 viability, CellTiter-Glo ATP luminescence, 48-72 h. actives 4.3% (n = 94,000). Potency, µM (series often up to 96.7 µM), inactives show at the highest dose activity change, negative = cytotoxicity, hits mostly inhibitors; note: % is set by controls: 0 for no effect and ±100 for the full control effect; nearly all actives have a fitted effect of over 55% in size
#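 Cytotoxicity is measured as loss of cellular ATP: NIH 3T3 cells (400/well) are exposed to compound for 48 or 72 hr at 37 °C, then CellTiter-Glo luminescence is imaged after 10 min at room temperature.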
# hNpr1 antagonist: blocks ANP-stimulated signaling of human Npr1 receptor. P16066. HEK293 hNpr1 GloSensor cGMP, ANP-stimulated luminescence. Potency, µM (series often up to 46.3 µM), inactives show at the top dose activity change, negative = inhibition, actives largely listed as inhibitors. actives 1.6% (n = 76,000). AID 1347048; calls by dose curve; note: % is set by controls: 0 for no effect and ±100 for the full control effect; nearly all actives have a fitted effect of over 60% in size
# Target sequence (P16066 whole entry, looked up): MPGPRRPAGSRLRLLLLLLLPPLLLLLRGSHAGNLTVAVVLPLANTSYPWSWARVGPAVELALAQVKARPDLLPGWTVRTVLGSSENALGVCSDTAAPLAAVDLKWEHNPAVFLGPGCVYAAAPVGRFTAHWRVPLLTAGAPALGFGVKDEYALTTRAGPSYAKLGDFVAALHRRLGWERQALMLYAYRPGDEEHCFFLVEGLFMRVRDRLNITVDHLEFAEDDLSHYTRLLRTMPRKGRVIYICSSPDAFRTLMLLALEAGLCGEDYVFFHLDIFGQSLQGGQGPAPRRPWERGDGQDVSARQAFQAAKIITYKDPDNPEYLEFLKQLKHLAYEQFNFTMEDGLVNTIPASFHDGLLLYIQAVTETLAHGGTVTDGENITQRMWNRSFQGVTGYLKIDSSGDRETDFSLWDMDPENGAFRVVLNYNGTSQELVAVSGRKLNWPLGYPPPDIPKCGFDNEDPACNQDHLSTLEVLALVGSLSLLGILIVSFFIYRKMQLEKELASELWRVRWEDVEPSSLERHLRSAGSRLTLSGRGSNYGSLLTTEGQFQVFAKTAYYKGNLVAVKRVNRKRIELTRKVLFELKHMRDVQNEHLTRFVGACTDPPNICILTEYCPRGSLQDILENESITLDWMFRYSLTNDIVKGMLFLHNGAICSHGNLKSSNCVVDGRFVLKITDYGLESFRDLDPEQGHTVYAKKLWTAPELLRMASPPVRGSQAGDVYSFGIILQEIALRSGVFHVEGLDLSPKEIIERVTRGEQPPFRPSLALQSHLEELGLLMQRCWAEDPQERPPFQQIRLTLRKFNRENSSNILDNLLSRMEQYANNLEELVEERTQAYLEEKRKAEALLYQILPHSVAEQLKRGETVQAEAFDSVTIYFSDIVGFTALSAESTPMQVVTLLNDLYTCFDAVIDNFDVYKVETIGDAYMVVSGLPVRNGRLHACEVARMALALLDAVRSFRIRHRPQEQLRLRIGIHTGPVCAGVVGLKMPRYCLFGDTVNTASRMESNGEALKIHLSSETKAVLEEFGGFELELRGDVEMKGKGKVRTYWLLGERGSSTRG
#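 Compound pre-incubated 30 min at room temperature on GloSensor-loaded HEK293 cells stably carrying hNpr1 and the pGS-40F cGMP biosensor. Stimulation uses hNppA at 0.1 nM final; luminescence is taken at baseline and 20 min post-agonist.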
# Luciferase inh: blocks purified firefly luciferase enzyme activity; Potency, µM (doses to about 115 µM), hits mostly inhibitors; purified P. pyralis luciferase, luminescence, biochemical; actives 2.5% (n = 76,000); note: % is set by controls: 0 for no effect and ±100 for the full control effect; nearly all actives have a fitted effect of over 65% in size
#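 Biochemical qHTS: compound (6-point titration) added to 10uM D-luciferin plus 10uM ATP in Tris acetate pH 7.5 buffer with Mg, Tween-20 and BSA, then purified enzyme at 10nM; light output imaged.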
# HEK293 tox: HEK 293 cell cytotoxicity; Potency, µM (top dose mostly 115 µM), for the others: at the top dose activity change, negative = cytotoxicity, actives largely listed as inhibitors; HEK 293 viability, ATP luminescence (CellTiter-Glo), 48-72 h; actives 6.6% (n = 94,000); note: % is set by controls: 0 for no effect and ±100 for the full control effect; nearly all actives have a fitted effect of over 60% in size
#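 HEK 293 cells at 250 cells/well were exposed to compounds by pintool transfer for 48 or 72 hr at 37 degree Celsius, 5% CO2. Viability was read as ATP-coupled luminescence with CellTiter-Glo after 10 min at room temperature.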
# SNCA expr inh: reduces expression of the alpha-synuclein gene | actives 0.17% (n = 140,000) | AID 1671194 | HEK-293 SNCA-luciferase knock-in, luminescence, 24 h | Potency, µM (doses to about 57.2 µM), inactives show at the highest dose activity change, negative = inhibition, hits mostly inhibitors;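 note: plate controls were DMSO cells for no effect and cell-free wells for full effect; nearly all actives have a fitted effect of over 45% in size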
# HEK293 viab: reduces viability of HEK-293 SNCA reporter cells; HEK-293-SNCA-luc viability, GF-AFC fluorescence, 24 h; AID 1671193; Potency, µM (titrated, usually from 57.1 µM), inactives show top-dose activity change, negative = cytotoxicity, most hits filed as cytotoxic; actives 0.12% (n = 150,000);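 note: 0% = DMSO-treated cells and -100% = medium-only wells without cells; nearly all actives have a fitted effect of over 30% in size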
#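 Cytotoxicity counterscreen: after 24 h compound treatment of genome-edited SNCA-luciferase HEK-293 cells, live-cell protease substrate GF-AFC read by fluorescence after 30 min; activity scaled between DMSO (0%) and medium-only (-100%), curves Hill-fitted.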
# Npr1 antag conf: hNpr1 antagonism, confirmation assay; shares compounds with hNpr1 antagonist; HEK293 hNpr1 cGMP GloSensor luminescence, ANP-stimulated; Potency, µM (top dose mostly 57.6 µM), inactives show top-dose activity change, negative = inhibition, actives largely listed as inhibitors; actives 76% (n = 1,400); calls by dose curve; note: nearly all actives have a fitted effect of over 70% in size
# Npr2 selectivity: selectivity test of Npr1 antagonists against human Npr2 | shares compounds with hNpr1 antagonist | HEK293 hNpr2 GloSensor cGMP luminescence, CNP-stimulated | Potency, µM (highest dose often 57.6 µM), for the others: at the highest dose activity change, negative = inhibition, usual class: inhibitors | actives 67% (n = 1,400) | AID 1347046; calls by dose curve; note: nearly all actives have a fitted effect of over 70% in size
# FLuc counter: FLuc enzyme inhibition, Npr1 counter-screen; purified FLuc enzyme, luminescence, Km substrate; actives 0.7% (n = 1,400); shares compounds with hNpr1 antagonist; Potency, µM (titrated, usually from 57.6 µM), without a hit: at the highest dose activity change, negative = inhibition, actives largely listed as inhibitors; note: series mostly up to about 58 µM; 0% is about no effect
# GloSensor cGMP: counter-screen for Npr1 antagonists: GloSensor control cell line. shares compounds with hNpr1 antagonist. HEK293 GloSensor cGMP, SNP-stimulated, luminescence. Potency, µM (top dose mostly 57.6 µM), for the others: at the highest dose activity change, negative = inhibition, most hits filed as inhibitors. actives 69% (n = 1,400). AID 1347051; calls by dose curve; note: % is set by controls: 0 for no effect and ±100 for the full control effect; nearly all actives have a fitted effect of over 70% in size
# Starred values were filed as active, the others as inactive; i = inactive; ? = inconclusive; · = not tested or not shown; [ ] = remark or other dose. Unless noted, calls come from the whole dose curve; as a rule, active = well fitted curve in the direction sought with a large enough effect; inconclusive = small, poorly fitted or top-dose-only effect, or another doubt; inactive = no such curve, though single readings can be large; an effect the other way counts as inactive or inconclusive. Potency is the fitted concentration of half-maximal effect.
SMILES,NIH3T3 tox,hNpr1 antagonist,Luciferase inh,HEK293 tox,SNCA expr inh,HEK293 viab,Npr1 antag conf,Npr2 selectivity,FLuc counter,GloSensor cGMP
COc1ccc(C(=O)Nc2ccc(-c3noc([C@@H]4CCCN4Cc4ccc(F)cc4)n3)cn2)cc1,?,11.2µM*,i,?,-15.0%,-21.3%,13.7µM*,17.2µM*,-21.9%,12.2µM*
O=C(Cc1c[nH]c2ncc(-c3ccc(F)c(Cl)c3)cc12)NCc1cccnc1,?,22.4µM*,i,?,-19.3%[87.6 µM],-18.0%[87.6 µM],39.6µM*,31.4µM*,-3.1%[86.2 µM],28µM*
COc1ccc(C2Cn3nnc(C(=O)N4CCN(C(=O)c5ccc(F)cc5Cl)CC4)c3CO2)cc1 (stereo not given),-26.5%,11.2µM*,i,?,?,-26.3%,21.7µM*,21.7µM*,-0.3%,19.3µM*
COc1cc(Cl)ccc1C(=O)N1CCN(C(=O)c2nnn3c2COC(c2ccccc2)C3)CC1 (stereo not given),?,?,i,?,?,?,21.7µM*,?,2.9%,30.6µM*
Cc1nc(N2CCC(C(=O)NC3CCCCCC3)CC2)cc(C(F)(F)F)n1,-30.5%,?,i,?,29.1%,10.0%,13.7µM*,12.2µM*,-0.9%,9.68µM*
CC1(C(=O)NCc2cccnc2)CCCc2cnc(Nc3ccccc3)nc21 (stereo not given),?,4.7%[70.6 µM],i,-28.0%[172 µM],-27.3%[87.6 µM],-28.1%[87.6 µM],·,·,·,·
O=C(c1ccc(F)cc1)N1CCN(C(=O)c2nc3cccnc3n(Cc3ccccc3)c2=O)CC1,-9.5%,·,·,-7.4%,-2.9%,-5.6%,·,·,·,·
FC(F)(F)c1ccc(N2C3CCC2CN(Cc2cccc(-c4cccnc4)c2)C3)cc1,-20.5%,·,·,?,-18.7%,-8.8%,7.69µM*,9.68µM*,-0.8%,6.11µM*
CCCc1ccc2oc(C(=O)N(CC)Cc3ccncc3)c(C)c2c1,?,12.6µM*,i,25.1µM*,2.9%,-3.8%,19.3µM*,19.3µM*,-12.9%,17.2µM*
O=C(NC1CCN(C(=O)c2ccc(-c3cccs3)cc2)CC1)C1CC1,?,·,·,?,11.7%,4.6%[12.5 µM],·,·,·,·
CCOc1ccc(NC(=O)CCC2CCN(c3cc(NC4CC4)ncn3)CC2)cc1,-18.9%,?,i,?,?,-6.0%,?,?,-29.4%,?
O=C(C1CCN([S+](=O)([O-])c2cccc(C(F)(F)F)c2)CC1)N1CCC(N2CCOC2=O)CC1,-30.7%,·,·,-11.4%,-7.4%,4.7%,·,·,·,·
O=C(NCc1ccc(Cl)cc1)c1nc2sccn2c1-c1ccncc1,?,·,·,?,39.1%,-17.0%,·,·,·,·
O=C(CCC1CCCN(S(=O)(=O)c2cccc(F)c2)C1)NC1CCCCC1 (stereo not given),?,15.8µM*,i,?,-16.6%,-17.8%,27.3µM*,24.3µM*,0.0%,24.3µM*
O=C(NC1CCCC1)N1CCCC(C(=O)N2CCC(c3nc4ccncc4[nH]3)CC2)C1 (stereo not given),-3.2%,·,·,i,-27.7%,1.7%,·,·,·,·
COc1cc(NC(=O)Cn2c(N(C)Cc3ccccc3)nc(C)cc2=O)cc(OC)c1OC,?,7.08µM*,i,?,-15.5%,1.8%,10.9µM*,13.7µM*,-0.2%,10.9µM*
Cc1ccccc1CC(=O)N1CCN(C(=O)c2nnn3c2COC(c2ccc(Cl)cc2)C3)CC1 (stereo not given),35.5µM*,14.1µM*,i,28.2µM*,?,-19.9%,19.3µM*,21.7µM*,3.9%,19.3µM*
CC(C)c1ccc(NC(=O)c2cc3n(n2)CC(c2ccc(Cl)cc2)OC3)cc1 (stereo not given),-19.6%,10µM*,i,?,-27.2%,1.6%,13.7µM*,?,-15.2%,10.9µM*
O=C(NCc1ccccc1)c1cc2n(n1)CC(c1ccc(Cl)cc1)OC2 (stereo not given),?,?,i,?,?,-11.0%,·,·,·,·
CCOC(=O)[C@@H]1[C@@H](OC)C(=O)N(Cc2ccccc2)C12CCN(C(=O)C1CCC1)CC2,?,·,·,-1.5%,·,·,·,·,·,·
COc1ccccc1-c1cccc(C(=O)N2CCC[C@H]2C(=O)NC(C)C)c1,-31.3%,·,·,-4.1%,-1.1%,6.0%[12.5 µM],·,·,·,·
O=C(NC1CCCN(CCn2nc3n(c2=O)CCCC3)C1)c1ccccc1 (stereo not given),-2.2%,·,·,i,·,·,·,·,·,·
O=[S+]1([O-])c2cnccc2O[C@@H](COCc2ccccc2)CN1Cc1ccccc1,?,·,·,?,?,-8.0%[23.9 µM],·,·,·,·
COc1ccc(CN2C[C@H]3CN(Cc4ccc([N+](=O)[O-])cc4)CCN3C2=O)cc1,?,22.4µM*,i,?,1.3%[87.6 µM],-7.0%[87.6 µM],15.7µM*,17.7µM*,-0.3%[86.2 µM],15.7µM*
Cc1nc(N2CCC(C(=O)NC3CCc4ccccc43)CC2)cc(C(F)(F)F)n1 (stereo not given),?,?,i,?,-16.0%,-7.9%,21.7µM*,19.3µM*,0.6%,17.2µM*
COc1ccc(CNC(=O)C2CCN(C(=O)c3nnn4c3COC(c3ccc(C)cc3)C4)CC2)cc1 (stereo not given),i,3.5%,i,1.4%,18.6%,16.7%,·,·,·,·
CC1(COc2ccccc2)COc2ccc(C(=O)NCc3cnccn3)cc2N1 (stereo not given),?,-1.7%[70.6 µM],i,?,15.5%[87.6 µM],4.8%[87.6 µM],·,·,·,·
Fc1ccc(CN2CCC(Oc3ccccc3-c3nc(-c4cnccn4)no3)C2)cc1F (stereo not given),?,-18.2%,i,25.1µM*,0.4%,?,?,-29.0%,-15.6%,0.0%
